Bioassay records deposited in PubChem BioAssay by several laboratories.
CYP2C9 inh – blocks human cytochrome P450 2C9 | P11712 | CYP2C9 Supersomes, luciferin-H conversion, luminescence | inhibition, % at 5 µM | actives 20% (n = 96,000) | AID 777;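 active means blocking of liver enzyme CYP2C9 beyond about 50% at 5 µM, limit read from the data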
PLK1 inh – blocks human PLK1 kinase activity; recombinant PLK1 kinase, TR-FRET peptide phosphorylation; P53350; inhibition, % at 10 µM; AID 619; actives 0.53% (n = 97,000);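 active means inhibition of 50% or more in the single-concentration screen; inactive means inhibition below 50%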
CYP2C19 inh – human CYP2C19 inhibition; CYP2C19 Supersomes, luciferin-H EGE luminescence, 30 min; inhibition, % at 5 µM; actives 21% (n = 96,000);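 active means CYP2C19 inhibition above a set limit at 5 µM in the primary screen, cut at about 50% in these data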
Target sequence (P33261 whole entry, looked up): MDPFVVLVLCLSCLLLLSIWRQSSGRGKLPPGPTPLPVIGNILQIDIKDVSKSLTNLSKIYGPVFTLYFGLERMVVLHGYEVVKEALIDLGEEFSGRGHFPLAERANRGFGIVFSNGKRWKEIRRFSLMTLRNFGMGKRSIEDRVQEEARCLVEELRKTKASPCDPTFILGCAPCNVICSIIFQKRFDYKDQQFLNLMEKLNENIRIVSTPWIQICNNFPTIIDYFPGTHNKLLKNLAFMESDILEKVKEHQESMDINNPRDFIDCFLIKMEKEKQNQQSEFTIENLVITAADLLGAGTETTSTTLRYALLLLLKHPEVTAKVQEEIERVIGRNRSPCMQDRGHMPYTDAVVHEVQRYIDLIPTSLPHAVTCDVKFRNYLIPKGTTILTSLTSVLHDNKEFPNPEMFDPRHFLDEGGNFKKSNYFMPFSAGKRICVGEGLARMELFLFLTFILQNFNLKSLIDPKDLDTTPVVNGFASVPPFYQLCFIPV
Plk1 PBD FP – inhibitors of human Plk1 polo box domain binding | actives 0.13% (n = 97,000) | AID 693 | inhibition, %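 (tested at about 20 µM)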 | Plk1 PBD phosphopeptide binding, fluorescence polarization; in the data active means inhibition above about 34%, passing the limit was not always enough
CYP2C9 act – increases human cytochrome P450 2C9 activity; P11712; recombinant CYP2C9, luciferin-H conversion, luminescence; hits give high values; factor 1 = untreated enzyme, 0 = blocked; activation factor at 5 µM; actives 1.4% (n = 96,000); AID 1024;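 active means activation factor of 2 or more for CYP2C9 at a 5 µM dose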
CYP2C19 activ – cytochrome P450 2C19 (human) activation. P33261. 96,000 tested, under 10 active. activation factor at 5 µM. recombinant CYP2C19, luciferin-H EGE luminescence; hits give high values; 0 = fully inhibited enzyme, 1 = untreated enzyme;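 active means activation factor of at least 2 at 5 µM in the primary screen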
Numbers stand for hits; n = inactive; x = no result shown. In the library only some 28% were active in any assay of this set; here they are far more common.

SMILES | CYP2C9 inh | PLK1 inh | CYP2C19 inh | Plk1 PBD FP | CYP2C9 act | CYP2C19 activ
COc1ccc(CN2CCNC(=O)C2CC(=O)O)cc1OC (centres undefined) | x | n | x | n | x | x
O=C(CN1C(=O)CC(c2ccco2)Sc2ccccc21)NCc1ccc2c(c1)OCO2 (centres undefined) | 86.0 | n | 93.7 | n | n | n
Cn1c(C(=O)NCc2ccc3c(c2)OCO3)cc2sccc21 | 75 | n | 80 | n | n | n
COc1ccc(-c2ncccc2O)cc1 | n | n | n | n | n | n
CCC(=O)n1nc(-c2ccc(Cl)cc2)nc1NCc1ccccc1 | 50 | n | n | n | n | n
O=C(NN1C(=O)c2ccccc2NC1c1ccccn1)c1ccc(Br)cc1 (centres undefined) | n | n | n | n | n | n
Cc1ccc(Cl)cc1N1CCN(C(=O)Cc2cn(C)c3ccccc23)CC1 | n | n | 53 | n | n | n
CCC(C(=O)Nc1nccs1)(C(F)(F)F)C(F)(F)F | 78 | n | n | n | n | n
CCC(OC(=O)c1cccs1)C(=O)NCc1ccco1 (centres undefined) | n | n | 83 | n | n | n
c1ccc2c(Cn3ccnc3)c[nH]c2c1 | 84 | n | 86 | n | n | n
Cc1ccc(CNC(=O)C2CCCCC2C(=O)O)cc1 (centres undefined) | n | n | n | n | n | n
COc1ccccc1NC(=O)c1ccc(-n2cccn2)nc1 | n | n | n | n | 2 | n
Cc1ccccc1-n1ncc2c(SCC(=O)N3c4ccccc4CC3C)ncnc21 (centres undefined) | 61.5 | n | n | n | n | n
O=C(CN1C(=O)COc2ccccc21)NCc1ccccn1 | n | n | n | n | n | n
CCCSc1ncc(Cl)c(C(=O)Nc2ccc(S(=O)(=O)N3CC(C)OC(C)C3)cc2)n1 (centres undefined) | 86.3 | n | 53.8 | n | n | n
CCOc1ccccc1OCCn1nnc2ccccc21 | n | n | 83.2 | n | n | n
COc1ccc2[nH]c(C)c(CCN(Cc3cccs3)C(=S)Nc3cccc(F)c3)c2c1 | 98 | n | 78 | n | n | n
CCOc1cc(C(=O)NCc2ccncc2)cc(OCC)c1OCC | 92 | n | 84 | n | n | n
Cc1ccc(C(=O)Oc2oc(-c3ccco3)nc2C=Nc2ccccc2)cc1 | n | n | n | n | n | n
COc1ccc2oc(C)c(C(=O)NN)c2c1 | n | n | n | n | n | n
Cc1ccccc1NC(=O)CSc1nnc(-c2ccco2)c(-c2ccco2)n1 | 76.8 | n | n | n | n | n
Cc1cc(C)n(-c2ncnc3sc(C)c(C)c23)n1 | n | n | n | n | n | n
CC(C)CC(NS(=O)(=O)c1ccccc1)C(=O)O (centres undefined) | n | n | n | n | n | n
C=CCNc1ncnc2c1cnn2-c1cccc(C)c1 | 73 | x | 66 | x | n | n
CCN(CC)CCCN1C(=O)C(O)=C(C(=O)c2cccs2)C1c1ccccn1 (centres undefined) | x | n | x | n | x | x
SMILES | CYP2C9 inh | PLK1 inh | CYP2C19 inh | Plk1 PBD FP | CYP2C9 act | CYP2C19 activ
O=C1C2ON(c3ccccc3)C(c3cccnc3)C2C(=O)N1c1ccccc1 (centres undefined) | n | x | n | x | n | n
Cc1cc(N2CCCC2=O)cc(C)c1CN1C(=O)c2ccccc2C1=O | x | n | x | n | x | x
Cc1cc(C)nc(SCC(=O)N/N=C/c2cccn2-c2cccc(C(F)(F)F)c2)n1 | n | n | n | n | n | n
COc1cc2[nH]c3c(=O)n(CCN4CCCCC4)cnc3c2cc1OC | n | n | n | n | n | n
CNC(=O)C(Sc1ccccc1)c1ccccc1 (centres undefined) | n | x | 91 | x | n | n
CCCCSc1nc2c(c(C(F)(F)F)c1C#N)CCC2 | n | n | n | n | n | n
O=C(NC1CCCCC1)c1ccccc1NC(=O)C1CC(=O)N(c2ccc(Cl)cc2)C1 (centres undefined) | x | n | x | n | x | x
CCOC(=O)c1cc2c(s1)-c1ccccc1CC2 | n | n | n | n | n | n
O=C(CN1C(=O)c2ccccc2S1(=O)=O)N1CCN(c2ccc(F)cc2)CC1 | n | n | n | n | n | n
COc1ccccc1-n1nnnc1SCc1ccccc1 | n | n | 75 | n | n | n
Cc1ccc2cc(COC(=O)c3ccncc3)c(=O)[nH]c2c1 | 65.6 | n | 92.3 | n | n | n
Cc1ccc(C(=O)ONc2ccc(N=O)cc2)cc1 | 93.1 | n | n | n | n | n
Cc1nc2ccccc2c(=O)n1NC(=O)Cc1ccccc1 | x | n | x | n | x | x
Cc1ccc(C)c(N2CCN(C(=O)C(Cc3ccccc3)n3cccc3)CC2)c1 (centres undefined) | n | n | 97 | n | n | n
O=C(O)c1sccc1SCc1ccc(Cl)cc1Cl | 53.5 | n | n | n | n | n
CSc1cccc(NC(=O)CSc2nc3ccccc3o2)c1 | n | n | 53.3 | n | n | n
COc1cc2oc3ccccc3c2cc1N(CC(=O)N1CCCCC1)S(=O)(=O)c1ccc(C)cc1 | n | n | n | n | n | n
COC(=O)c1ccc(NCCc2csc(-c3ccc(C)cc3)n2)c([N+](=O)[O-])c1 | 60.3 | n | 51.8 | n | n | n
CCCNc1nc2c(c(=O)n(C)c(=O)n2C)n1Cc1ccc(F)cc1 | n | n | n | n | n | n
CCN(CC(=O)O)S(=O)(=O)c1cc(Cl)ccc1Cl | n | n | n | n | n | n
O=C1N/C(=C\c2ccc(N3CCOCC3)c(F)c2)C(=O)N1Cc1ccccc1 | n | n | n | n | n | n
N#C/C(C(N)=O)=c1/ccc2c(c1)N1C3=C(CCCC3)CC3CCCCC31N=2 (centres undefined) | 89.4 | n | 54.4 | n | n | n
CC(C)(Oc1ccc(Br)cc1)C(=O)N1CCc2ccccc21 | n | n | n | n | n | n
CCCC(C)NS(=O)(=O)c1ccccc1 (centres undefined) | 54.1 | n | 85.9 | n | n | n
COc1ccc(OC)c(C2CC(=O)NC(SC)=C2C#N)c1 (centres undefined) | 64 | n | n | n | n | n
SMILES | CYP2C9 inh | PLK1 inh | CYP2C19 inh | Plk1 PBD FP | CYP2C9 act | CYP2C19 activ
COc1ccccc1-c1cc(C(=O)NC(C)c2ccccc2)no1 (centres undefined) | n | n | n | n | 2.8 | n
COC(=O)c1cc2oc(C)cc2n1CC(=O)N1CCCc2ccccc21 | 68 | n | 67 | n | n | n
O=C(Nc1ccccc1)N1C(=O)C2(OCCO2)c2ccccc21 | n | n | n | n | n | n
O=C(CSc1nc2ccccc2o1)NCCOc1ccccc1 | 68.0 | n | 89.2 | n | n | n
COc1ccc(/C=C/C(=O)c2ccc(Cl)s2)cc1O | 58.7 | n | 53.9 | n | n | n
O=S(=O)(Nc1ccc2c(c1)OCCO2)c1ccc(Br)s1 | 96 | n | 98 | n | n | n
